TSHR antagonist: blocks TSH signaling through the human TSH receptor; P16473; activity change, negative = inhibition, % at 11.5 µM; actives 0.2% (n = 330,000); TSHR-expressing cells, TSH-stimulated cAMP HTRF, 2 h; stronger effect = lower value;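 active = activity change below a set negative limit, meaning inhibition stronger than a set level, cut at about -70% in these data; inconclusive = activity change between two set negative limits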; also: % is scaled to controls: 0 for no effect and ±100 for the full control effect
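Read-out is FRET at 665 nm (cryptate excitation 337 nm) from a cryptate-tagged anti-cAMP antibody, competed by cell cAMP against cAMP-d2. Compounds are tested on freshly harvested TSHR cells challenged with 4nM TSH (EC80) for 2 hours at 37 deg C.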
GLP-1R inv ag: GLP-1 receptor (human) inverse agonism | P43220 | HEK293 GLP-1R CRE-luciferase, luminescence, 24 h; GLP-1R form is constitutively active | Potency, µM (top dose mostly 38.3 µM), inactives show top-dose activity change, negative = inhibition, usual class: inhibitors | actives 1.6% (n = 410,000) | AID 624417; also: potency is read from the fitted curve at half-maximal effect; % is scaled to controls: 0 for no effect and ±100 for the full control effect; nearly all actives have a fitted effect of over 55% in size
Target sequence (P43220 whole entry, looked up): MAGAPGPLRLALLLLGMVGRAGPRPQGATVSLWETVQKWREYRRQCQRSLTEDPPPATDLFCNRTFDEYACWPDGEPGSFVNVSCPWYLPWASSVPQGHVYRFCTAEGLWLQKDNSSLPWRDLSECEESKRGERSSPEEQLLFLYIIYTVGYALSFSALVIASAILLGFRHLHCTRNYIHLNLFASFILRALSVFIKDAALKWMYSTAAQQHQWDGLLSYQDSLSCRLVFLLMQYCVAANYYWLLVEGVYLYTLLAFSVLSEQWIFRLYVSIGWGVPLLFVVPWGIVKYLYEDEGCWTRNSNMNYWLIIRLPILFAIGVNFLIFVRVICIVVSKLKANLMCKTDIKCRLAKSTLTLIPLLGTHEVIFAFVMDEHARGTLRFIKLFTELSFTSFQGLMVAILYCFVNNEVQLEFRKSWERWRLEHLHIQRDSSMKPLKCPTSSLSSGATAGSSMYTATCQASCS
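Stable HEK293 clone (constitutively active GLP-1R + cAMP-response luciferase); 200 cells/uL plated, 12 h pre-culture, compound 24 hr, 37 deg C/5% CO2; detection reagent 12 min RT; luminescence.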
PTHR1 agonist: activates the human parathyroid hormone receptor PTHR1 | HEK293 GP2 PTHR1 cells, GloSensor cAMP luminescence, 1 h | actives 0.075% (n = 410,000) | Q03431 | Potency, µM (doses to about 115 µM), without a hit: at the top dose activation, actives largely listed as activators | AID 743266; also: potency is read from the fitted curve at half-maximal effect; nearly all actives have a fitted effect of over 55% in size
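HEK-293-derived GP2 cells expressing PTHR1 and a GloSensor cAMP reporter, 3,000/well, plated overnight, given luciferin plus IBMX (each 0.5 mM as added) for 1 h at 37 °C, then compound for 1 h at 37 °C. Luminescence was read after 15 min at room temperature.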
GLP1R cytotox: cytotoxic in the GLP-1 receptor inverse agonist counter-screen | actives 0.13% (n = 410,000) | Potency, µM (highest dose often 38.3 µM), for the others: at the highest dose activity change, negative = inhibition, hits mostly inhibitors | HEK293 cAMP-luciferase reporter cells, luminescence, 24 h;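 also: loss of luciferase light is scored as toxicity; potency is read from the fitted curve at half-maximal effect; % is scaled to controls: 0 for no effect and ±100 for the full control effect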
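Cells in DMEM/10% Nu serum/1% pen-strep, 1536-well format. Pre-incubated 12 h, dosed with 23 nL compound, incubated a further 24 h. Luciferase detection, 12 min at room temp, luminescence.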
GLP-1R agonist: agonists of human GLP-1 receptor | HEK293 GLP-1R CRE-luciferase, luminescence, 4-6 h; cells express a hypersensitive GLP-1R form | Potency, µM (highest dose often 45.6 µM), for inactives: at the highest dose activation, most hits filed as activators | actives 0.007% (n = 380,000); also: potency is read from the fitted curve at half-maximal effect; % of control where 0% means no effect
An asterisk follows results filed as active; i = inactive; u = inconclusive; x = no result given; [ ] = another dose, or the depositor's remark. Shown are actives, neighbours in structure and some others; about 1.8% of the full set was active somewhere. Unless noted, calls follow the shape of the dose curve; as a rule, active = well fitted curve in the direction sought with a large enough effect; inconclusive = small, poorly fitted or top-dose-only effect, or another doubt; inactive = no such curve, though single readings can be large; an effect the other way counts as inactive or inconclusive.

SMILES	TSHR antagonist	GLP-1R inv ag	PTHR1 agonist	GLP1R cytotox	GLP-1R agonist
Cc1ccccc1C(=O)n1nc(-c2cccnc2)nc1NCc1ccc(F)cc1	x	u	i	7%	x
CCOC(=O)c1ccc(Oc2nc(NC(C)(C)C)nc(N(C)C)n2)cc1	-14	7.9µM*	-24%[57.5 µM]	-19%	3%
Cc1ccccc1[C@@]1(C)ON(c2ccccc2C(F)(F)F)C1=O	10	11µM*	-33%	-48%	-2%
CC(/C=N/NC(=O)Cn1nccc1C)=C\c1ccc(C(C)C)cc1	1	11µM*	-6%	-1%	13%
Cc1nn(-c2ccc(Br)cc2)c(=O)c2ccccc12	-29	u	i	0%	10%
COc1ccc(-c2csc(NC(=O)C3=NN(c4ccccc4)C(=O)CC3)n2)cc1	-78*	13%	-29%	-22%	-5%
CC1C(=O)C(C)C(c2cc(Br)ccc2O)NC1c1cc(Br)ccc1O (centres undefined)	x	5µM*	-3%	u	7%
C[C@H](c1ccccc1)N1C[C@@H](COCc2ccccc2)Oc2cc(N3CC[C@@H](O)C3)ccc2S1(=O)=O	x	u	-52%	-13%	6%
Clc1cccc(-c2nc(NCCN3CCOCC3)c3ccccc3n2)c1	-14	7.1µM*	-7%	-19%	17%
CC(C)(C)CC(C)(C)NCC(O)COc1c(F)cc(Br)cc1F (centres undefined)	13	10µM*	-12%	-5%	-20%
CN(C(=O)CSc1nc2ccc(NC(=O)c3cccs3)cc2s1)c1ccccc1	x	u	-18%	-26%	x
O=C(NCCC1=CCCCC1)NC12CC3CC(CC(C3)C1)C2	-41	5.6µM*	-16%[57.5 µM]	16%	-5%
COc1ccccc1CNc1nc(Nc2ccccc2-n2cccn2)c2sccc2n1	x	3.2µM*	-12%	-10%	33%
COC(=O)c1c(NC(=O)CSc2nnnn2-c2ccccc2)sc2c1CCC(C)C2 (centres undefined)	-10	22%	-37%	17%	-5%
COc1ccc(Cl)cc1NC(=O)Cn1nc(C(F)(F)F)c2c1CCCC2	x	13µM*	-8%	5%	-9%
O=C(CCSc1nc(-c2ccccc2)c(-c2ccccc2)o1)N1CCCCC1	x	u	-93%	-5%	13%
Cc1ccc(-n2nnnc2SCC(=O)Nc2ccc(N3CCN(C)CC3)cc2)c(C)c1	-2	3.5µM*	-23%	-16%	12%
CC(=O)c1sc2c(c1OC(=O)c1ccc(Cl)cc1Cl)c(=O)n(-c1ccccc1)c(=S)n2-c1ccccc1	-16	7.9µM*	i	14%	-7%
COc1ccc(-c2nc3scc(CCNS(=O)(=O)c4cccc(C(C)=O)c4)n3n2)cc1	x	9%	i	-6%	x
CCc1cc(C(=O)OC)c(NC(=O)CN2CCN(C(=O)c3ccco3)CC2)s1	5	10%	-77%	8%	9%
O=C(CSc1nnnn1-c1cccc2ccccc12)Nc1ccc(C(=O)O)cc1	-2	13%	0%	-21%	-5%
COc1ccc(NC(=O)CSc2nnnn2-c2ccccc2F)cc1	-4	-7%	-14%	-1%	-5%
COc1cccc(NC(=O)CN(C)C(=O)/C=C/c2cn(-c3ccccc3)nc2-c2ccc(C)cc2)c1	-6	2µM*	i	6%	-7%
Oc1ccc2ccccc2c1N=Nc1ccccc1F	1	16%	i	-12%	1%
C(=C1NCCN1)c1cccc2ccccc12	x	x	x	x	-3%
SMILES	TSHR antagonist	GLP-1R inv ag	PTHR1 agonist	GLP1R cytotox	GLP-1R agonist
Cc1ccc(OC(C)C(=O)Nc2ccc(C)c(S(=O)(=O)Nc3ccc(C)cc3C)c2)cc1 (centres undefined)	-23	4µM*	-59%	-9%	-4%
COc1ccc(C)cc1NC(=O)c1ccc2c(c1)CCN2S(=O)(=O)c1ccc(Cl)cc1	x	6%	i	4%	x
CCOC(=O)c1ccc(NC(=S)Nc2ccccn2)cc1	-13	u	2%[57.5 µM]	5.6µM*	1%
Cc1ccc(C(=O)c2oc3ccccc3c2NC(=O)c2nc(S(C)(=O)=O)ncc2Cl)cc1F	x	3%	i	0%	x
Cc1cc(Cl)ccc1OC(C)C(=O)N1CCCN(C(=O)C(C)Oc2ccc(Cl)cc2C)CC1 (centres undefined)	-27	5µM*	-13%	u	-25%
O=C(Nc1ccccc1)N1CCN(C(=O)c2nsc3ccccc23)CC1	x	1%	5%	2%	x
COc1cccc(C(C)N(C)Cc2nc(COc3ccccc3)no2)c1 (centres undefined)	-18	10µM*	-30%	6%	10%
COc1ccc(N2CCN(Cc3nc(Cc4cccc(F)c4)no3)C(C)C2)cc1 (centres undefined)	0	5.6µM*	-10%	-2%	1%
CCN1CC(CN(C)Cc2nc(COc3ccccc3)no2)CC1=O (centres undefined)	-1	11%	i	9%	3%
O=[N+]([O-])c1ccc(Sc2cccc[n+]2[O-])c2nonc12	-91*	-87%	-29%	-103%	-2%
COc1ccc(-c2n(CC(=O)OC3CC(C)CCC3C(C)C)c3ccccc3[n+]2C)cc1 (centres undefined)	35	7.1µM*	-45%	u	-1%
Cc1ccc(N(CC(=O)Nc2ccc(Cl)cc2)S(=O)(=O)c2cccc3nonc23)cc1	x	10µM*	-14%	-17%	-4%
CC1CCN(S(=O)(=O)c2ccc3c(c2)c(=O)c(C(=O)NC(C)c2ccccc2)cn3C)CC1 (centres undefined)	x	7%	i	16%	x
COc1ccccc1Nc1c2c(nc3ccccc13)CCC2	-2	u	i	u	5%
O=C(NC1CCCCC1)N1CCN(c2nc(-c3ccccc3)cs2)CC1	2	-2%[7.66 µM]	-53%	-7%[7.66 µM]	-2%
Cc1c(Cl)cccc1NS(=O)(=O)c1ccc2[nH]cc(C(=O)NC3CCCC3)c(=O)c2c1	x	u	i	-22%	x
COc1ccc(C)cc1NC(=O)CCCN1C(=O)C(c2ccccc2)Oc2cccnc21 (centres undefined)	-2	10µM*	-25%	0%	29%
CCOc1ccc(-n2cc(-c3ccccc3)c3c(N4CCN(c5ccccc5OC)CC4)ncnc32)cc1	x	-2%	0%	5%	x
COc1ccc(CNC(=O)Cc2c(C)c3cc4c(C)coc4cc3oc2=O)cc1OC	x	1%	-17%	-14%	x
Cc1ccc2oc(=O)c3cnn(CC(=O)N(C)c4ccc(F)cc4)c3c2c1	x	-2%	-14%	-3%	-1%

Screens deposited in PubChem BioAssay by National Center for Advancing Translational Sciences (NCATS).
